# Assay results: the supplement of paper PMC8728848
# The full list was thinned out, with the strongest signals kept by preference.
# Key:
# Test in all cases: glycan array binding signal (z-score within array); higher = stronger binding
# Details in all cases: glycan notation: IUPAC condensed, linker removed
# [1] = molecular target: Fuc(a1-2)Gal(b1-3)GalNAc(b1-3)Gal(a1-4)Gal(b1-4)Glc
# In short: (§1)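 Glycan array data came from 3228 arrays in the Consortium for Functional Glycomics database, and only arrays with an available protein sequence were kept. Glycan names were put into IUPAC-condensed notation, and columns mapping to the same glycan were averaged. The binding signal is a within-array Z-score, averaged across arrays of one protein sequence run at different concentrations or buffers and across linkers. A negative Z-score can be read as non-binding.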
# [2] = molecular target: Fuc(a1-2)Gal(b1-3)GlcNAc(b1-3)Gal(b1-4)Glc
# In short: as §1
# Fuc(a1-2)Gal(b1-4)GlcNAc = molecular target: Fuc(a1-2)Gal(b1-4)GlcNAc
# In short: as §1
# [3] = molecular target: Fuc(a1-2)Gal(b1-4)GlcNAc(b1-6)GalNAc
# In short: as §1
# [4] = molecular target: Fuc(a1-2)Gal(b1-4)[Fuc(a1-3)]GlcNAc(b1-2)Man(a1-3)[Fuc(a1-2)Gal(b1-4)[Fuc(a1-3)]GlcNAc(b1-2)Man(a1-6)]Man(b1-4)GlcNAc(b1-4)GlcNAc
# In short: as §1
# [5] = molecular target: Fuc(a1-2)Gal6S(b1-3)GlcNAc6S
# In short: as §1
# [6] = molecular target: Fuc(a1-2)[GalNAc(a1-3)]Gal(b1-3)GlcNAc
# In short: as §1
# [7] = molecular target: Fuc(a1-2)[GalNAc(a1-3)]Gal(b1-3)GlcNAc(b1-6)GalNAc
# In short: as §1
# [8] = molecular target: Fuc(a1-2)[GalNAc(a1-3)]Gal(b1-4)[Fuc(a1-3)]GlcNAc(b1-3)GalNAc
# In short: as §1
# Gal(a1-3)Gal(b1-3)GlcNAc = molecular target: Gal(a1-3)Gal(b1-3)GlcNAc
# In short: as §1
# [9] = molecular target: Gal(b1-3)[GlcNAc(b1-6)]GalNAc
# In short: as §1
# [10] = molecular target: Gal(b1-4)GlcNAc(a1-6)Gal(b1-4)GlcNAc
# In short: as §1
# [11] = molecular target: Gal(b1-4)GlcNAc(b1-2)Man(a1-3)[Man(a1-6)]Man(b1-4)GlcNAc(b1-4)GlcNAc
# In short: as §1
# [12] = molecular target: Gal(b1-4)GlcNAc(b1-2)[Gal(b1-4)GlcNAc(b1-6)]Man(a1-6)[GlcNAc(b1-4)][Gal(b1-4)GlcNAc(b1-2)Man(a1-3)]Man(b1-4)GlcNAc(b1-4)GlcNAc
# In short: as §1
# [13] = molecular target: Gal(b1-4)GlcNAc(b1-3)Gal(b1-3)GalNAc
# In short: as §1
# [14] = molecular target: Gal(b1-4)GlcNAc(b1-3)Gal(b1-4)GlcNAc(b1-3)Gal(b1-4)GlcNAc(b1-3)Gal(b1-4)GlcNAc(b1-3)Gal(b1-4)GlcNAc(b1-2)Man(a1-3)[Gal(b1-4)GlcNAc(b1-3)Gal(b1-4)GlcNAc(b1-3)Gal(b1-4)GlcNAc(b1-3)Gal(b1-4)GlcNAc(b1-3)Gal(b1-4)GlcNAc(b1-2)Man(a1-6)]Man(b1-4)GlcNAc(b1-4)GlcNAc
# In short: as §1
# [15] = molecular target: Gal(b1-4)GlcNAc(b1-3)Gal(b1-4)[Fuc(a1-3)GlcNAc(b1-6)]Gal(b1-4)Glc
# In short: as §1
# [16] = molecular target: Gal(b1-4)GlcNAc(b1-3)[Gal(b1-4)GlcNAc(b1-6)]GalNAc
# In short: as §1
# Gal(b1-4)GlcNAc6P = molecular target: Gal(b1-4)GlcNAc6P
# In short: as §1
# Gal6S(b1-3)GlcNAc6S = molecular target: Gal6S(b1-3)GlcNAc6S
# In short: as §1
# Gal6S(b1-4)GlcNAc6S = molecular target: Gal6S(b1-4)GlcNAc6S
# In short: as §1
# GalNAc(b1-4)Gal(b1-4)Glc = molecular target: GalNAc(b1-4)Gal(b1-4)Glc
# In short: as §1
# GalNAc3S(b1-4)GlcNAc3S = molecular target: GalNAc3S(b1-4)GlcNAc3S
# In short: as §1
# [17] = molecular target: GlcNAc(b1-3)Gal(b1-4)GlcNAc(b1-3)Gal(b1-4)GlcNAc(b1-3)Gal(b1-4)GlcNAc(b1-2)Man(a1-3)[GlcNAc(b1-3)Gal(b1-4)GlcNAc(b1-3)Gal(b1-4)GlcNAc(b1-3)Gal(b1-4)GlcNAc(b1-2)Man(a1-6)]Man(b1-4)GlcNAc(b1-4)GlcNAc
# In short: as §1
# [18] = molecular target: GlcNAc(b1-3)[GlcNAc(b1-6)]Gal(b1-4)GlcNAc
# In short: as §1
# Neu5Ac(a2-3)Gal = molecular target: Neu5Ac(a2-3)Gal
# In short: as §1
# [19] = molecular target: Neu5Ac(a2-3)Gal(b1-4)GlcNAc(b1-6)[Neu5Ac(a2-3)Gal(b1-3)]GalNAc
# In short: as §1
# [20] = molecular target: Neu5Ac(a2-3)Gal(b1-4)GlcNAc6S
# In short: as §1
# [21] = molecular target: Neu5Ac(a2-3)Gal6S(b1-4)GlcNAc
# In short: as §1
# [22] = molecular target: Neu5Ac(a2-3)[Neu5Ac(a2-6)]GalNAc
# In short: as §1
# [23] = molecular target: Neu5Ac(a2-6)Gal(b1-4)GlcNAc(b1-2)Man(a1-3)[Gal(b1-4)GlcNAc(b1-2)Man(a1-6)]Man(b1-4)GlcNAc(b1-4)GlcNAc
# In short: as §1
# [24] = molecular target: Neu5Ac(a2-6)Gal(b1-4)GlcNAc(b1-3)Gal(b1-4)GlcNAc(b1-3)GalNAc
# In short: as §1
# [25] = molecular target: Neu5Ac(a2-6)GalNAc(b1-4)GlcNAc6S
# In short: as §1
# Neu5Ac(a2-8)Neu5Ac = molecular target: Neu5Ac(a2-8)Neu5Ac
# In short: as §1
# [26] = molecular target: Neu5Ac(a2-8)Neu5Ac(a2-3)[Gal(b1-3)GalNAc(b1-4)]Gal(b1-4)Glc
# In short: as §1
# [27] = molecular target: Neu5Gc(a2-3)Gal(b1-3)GlcNAc
# In short: as §1
# Neu5Gc(a2-6)GalNAc = molecular target: Neu5Gc(a2-6)GalNAc
# In short: as §1
# [28] = molecular target: Neu5Gc(b2-6)Gal(b1-4)GlcNAc
# In short: as §1
binder,measurement,setting,value
"Siglec-7-SA-PE-180 (Homo sapiens), Q9Y286 (protein) MLLLLLLPLLWGRERVEGQKSNRKDYSLTMQSSVTVQEGMCVHVRCSFSYPVDSQTDSDPVHGYWFRAGNDISWKAPVATNNPAWAVQEETRDRFHLLGDPQTKNCTLSIRDARMSDAGRYFFRMEKGNIKWNYKYDQLSVNVTALTHRPNILIPGTLESGCFQNLTCSVPWACEQGTPPMISWMGTSVSPLHPSTTRSSVLTLIPQPQHHGTSLTCQVTLPGAGVTTNRTIQLNVSYPPQNLTVTVFQGEGTASTALGNSSSLSVLEGQSLRLVCAVDSNPPARLSWTWRSLTLYPSQPSNPLVLELQVHLGDEGEFTCRAQNSLGSQHVSLNLSLQQEYTGKMRPVSGVLLGAVGGAGATALVFLSFCVIFIVVRSCRKKSARPAADVGDIGMKDANTIRGSASQGNLTESWADDNPRHHGLAAHSSGEEREIQYAPLSFHKGEPQDLSGQEATNNEYSEIKIPK",glycan array binding signal (z-score),[1],-0.254
same,glycan array binding signal (z-score),[2],-0.174
same,glycan array binding signal (z-score),Fuc(a1-2)Gal(b1-4)GlcNAc,-0.302
same,glycan array binding signal (z-score),[3],-0.066
same,glycan array binding signal (z-score),[4],-0.133
same,glycan array binding signal (z-score),[5],2.66
same,glycan array binding signal (z-score),[6],-0.313
same,glycan array binding signal (z-score),[7],-0.099
same,glycan array binding signal (z-score),[8],10.7
same,glycan array binding signal (z-score),Gal(a1-3)Gal(b1-3)GlcNAc,-0.363
same,glycan array binding signal (z-score),[9],-0.225
same,glycan array binding signal (z-score),[10],-0.267
same,glycan array binding signal (z-score),[11],0.048
same,glycan array binding signal (z-score),[12],-0.412
same,glycan array binding signal (z-score),[13],-0.464
same,glycan array binding signal (z-score),[14],-0.144
same,glycan array binding signal (z-score),[15],-0.383
same,glycan array binding signal (z-score),[16],-0.453
same,glycan array binding signal (z-score),Gal(b1-4)GlcNAc6P,0.085
same,glycan array binding signal (z-score),Gal6S(b1-3)GlcNAc6S,2.28
same,glycan array binding signal (z-score),Gal6S(b1-4)GlcNAc6S,2.43
same,glycan array binding signal (z-score),GalNAc(b1-4)Gal(b1-4)Glc,0.174
same,glycan array binding signal (z-score),GalNAc3S(b1-4)GlcNAc3S,2.05
same,glycan array binding signal (z-score),[17],0.059
same,glycan array binding signal (z-score),[18],-0.346
same,glycan array binding signal (z-score),Neu5Ac(a2-3)Gal,2.25
same,glycan array binding signal (z-score),[19],-0.035
same,glycan array binding signal (z-score),[20],4.5
same,glycan array binding signal (z-score),[21],2.67
same,glycan array binding signal (z-score),[22],3.03
same,glycan array binding signal (z-score),[23],-0.303
same,glycan array binding signal (z-score),[24],-0.587
same,glycan array binding signal (z-score),[25],0.866
same,glycan array binding signal (z-score),Neu5Ac(a2-8)Neu5Ac,2.11
same,glycan array binding signal (z-score),[26],-0.067
same,glycan array binding signal (z-score),[27],-0.155
same,glycan array binding signal (z-score),Neu5Gc(a2-6)GalNAc,2.26
same,glycan array binding signal (z-score),[28],-0.05
